Active and inactive are the calls of the source.

This is an account of results in PubChem BioAssay.

Test [1] is described as follows: small molecules captured by biotinylated probe aFSTL3 – biochemical, small-molecule microarray, fluorescence 635/667, stem cell growth factor project, primary screen (AID 1064).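 Further: measures binding of the biotinylated anti-FSTL3 antibody to printed compounds.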 Conditions: higher = more signal.
A short description of test [2]: binders from COS7 lysate, DM2A8 probe, primary screen, torsin A project, cell lysate, small-molecule microarray, fluorescence 635/667 (AID 1065). To be noted: higher = more signal, COS7 lysate expressing mutant human TOR1A.
Test [3] in a line: small molecules captured by biotinylated probe aFGF2 – biochemical, small-molecule microarray, fluorescence 635/667, stem cell growth factor project, primary screen (AID 1067).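 Further: measures binding of biotinylated aFGF2 protein to printed compounds on slides; z-score merges feature fluorescence and signal-to-noise across triplicate slides.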 Conditions: higher = more signal.
Test [4] can be described thus: small molecules captured by biotinylated probe aFGF10 – biochemical, small-molecule microarray, fluorescence 635/667, stem cell growth factor project, primary screen (AID 1071).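 Further: score merges 667 nm spot intensity and signal to noise from triplicate slides.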 To be noted: higher = more signal.
The target of test [5] is Neurogenic locus notch homolog protein 2 (Homo sapiens) (UniProt Q04721). Put plainly: small molecules binding Notch2 protein – biochemical, small-molecule microarray, 635 nm fluorescence, stem cell growth factors, primary screen (AID 1073). To be noted: higher = more signal.
Test [6] concerns the target Pro-neuregulin-1, membrane-bound isoform (Homo sapiens) (UniProt Q02297). Nature of the test: small molecules binding neuregulin-1 protein – biochemical, small-molecule microarray, fluorescence 635/667, psychiatric disease protein project, primary screen (AID 1075).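 Further: score combines 667 nm spot fluorescence with signal to noise.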 To be noted: NRG1 binding, 635 nm fluorescence, higher = more signal.
Test [7] deals with Neuregulin-1 EGF-like domain. Nature of the test: small molecules binding NRG1 EGF domain – biochemical, small-molecule microarray, 635 nm fluorescence, primary screen (AID 1081).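 Further: binding of the protein to compounds printed on small-molecule microarray slides.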 Conditions: higher = more signal.
Test [8] in a line: FRG1 expression reporter modulators in myotubes – cell-based, C2C12 myotubes, firefly/Renilla luciferase, luminescence, FRG1 inhibition for FSHD, primary screen (AID 1084). To be noted: FRG1 promoter luciferase, higher = more signal, called active from +8 up or from −8 down.
Test [9] is described as follows: small molecules captured by biotinylated probe aFST – biochemical, small-molecule microarray, fluorescence 635/667, stem cell growth factor project, primary screen (AID 1086).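 Further: score merges 667 nm fluorescence with signal-to-noise of each printed compound spot.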 Conditions: higher = more signal.
Test [10] can be described thus: binders of probe aHhip on microarray, primary screen, stem cell growth factor project, biochemical, small-molecule microarray, fluorescence 635/667 (AID 1087).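 Further: score merges spot fluorescence at 667nm with spot signal to noise ratio.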 To be noted: higher = more signal.
The test system of test [11] is PRMT1 (protein arginine N-methyltransferase 1). Put plainly: small molecules binding arginine methyltransferase PRMT1 – biochemical, small-molecule microarray, 635 nm fluorescence, primary screen (AID 1088).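 Further: binding of Prmt1 protein to compounds spotted on small-molecule microarray slides.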 To be noted: higher = more signal.
Test [12] in a line: growth effects on S. cerevisiae YJM789 – YJM789 clinical isolate, OD600, 24 h, basal, primary screen (AID 1089).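 Further: growth of clinical yeast isolate S. cerevisiae YJM 789 seeded 1000 cells per well; test concentration not given here.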 Conditions: higher = more signal, called active from +8 up or from −8 down.
Test [13] is described as follows: S. pombe growth modifiers, basal conditions – strain 972, OD600, 24 h, no modulator, primary screen (AID 1090).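 Further: basal condition with compound alone and no growth modifier present; test concentration not given here.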 To be noted: S. pombe 972 growth, higher = more signal, called active from +8 up or from −8 down.
Test [14] in a line: budding yeast growth modifiers under rapamycin – strain BY4716, OD600, 96 h, primary screen (AID 1091). Further: test concentration not given here. Conditions: S. cerevisiae BY4716 + rapamycin, higher = more signal, called active from +8 up or from −8 down.
In test [15] the target is Torsin-1A-interacting protein 2 (Homo sapiens) (UniProt Q8NFQ8). Put plainly: small molecules binding lysate-expressed LULL1 – cell lysate, human LULL1 lysate, 635/667 nm fluorescence, primary screen (AID 1092).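 Further: probe is lysate of COS7 cells overexpressing human LULL1; score merges per-feature 667 nm fluorescence with signal-to-noise.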 Conditions: small-molecule microarray, hLULL1 lysate binding, 635 nm fluorescence; higher = more signal.
Torsin-1A-interacting protein 2 (Homo sapiens), sequence (Q8NFQ8 whole entry, looked up): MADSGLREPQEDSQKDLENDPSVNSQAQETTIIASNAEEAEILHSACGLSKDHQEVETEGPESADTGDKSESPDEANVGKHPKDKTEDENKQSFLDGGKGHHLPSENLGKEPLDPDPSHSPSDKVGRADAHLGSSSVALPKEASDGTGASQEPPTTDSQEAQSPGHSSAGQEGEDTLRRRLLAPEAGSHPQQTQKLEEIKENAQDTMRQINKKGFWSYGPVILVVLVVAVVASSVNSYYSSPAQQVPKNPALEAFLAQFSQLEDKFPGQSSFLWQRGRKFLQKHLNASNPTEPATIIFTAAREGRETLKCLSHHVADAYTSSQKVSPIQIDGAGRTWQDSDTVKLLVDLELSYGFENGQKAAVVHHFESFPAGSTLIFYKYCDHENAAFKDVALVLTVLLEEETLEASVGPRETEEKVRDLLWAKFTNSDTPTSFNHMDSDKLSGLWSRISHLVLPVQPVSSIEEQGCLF
Test [16] is described as follows: optical density change of DRC41 E. coli – strain DRC41, OD650, 24 h, E. coli filamentation project, primary screen (AID 1093).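 Further: MC1000 strain lacking acrAB efflux and sulA so SOS filamentation is blocked; test concentration not given here.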 Conditions: E. coli DRC41 growth, higher = more signal, called active from +8 up or from −8 down.
Test [17] is described as follows: probe aLefty2 binding to arrayed compounds – biochemical, biotinylated probe, 635/667 nm fluorescence, primary screen (AID 1094).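 Further: score merges spot fluorescence near 667 nm with spot signal-to-noise ratio.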 To be noted: small-molecule microarray, higher = more signal.
Test [18] deals with Noggin (protein binding on small-molecule microarray). Nature of the test: small molecules binding Noggin protein – biochemical, 635/667 nm fluorescence, primary screen (AID 1095).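 Further: score merges 667 nm feature fluorescence with signal to noise over triplicate slides.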 To be noted: 635 nm fluorescence, higher = more signal.
For test [19], the target named is Neurogenic locus notch homolog protein 3 (Homo sapiens) (UniProt Q9UM47). Put plainly: small molecules binding NOTCH3 protein – biochemical, 635/667 nm fluorescence, primary screen (AID 1096). Conditions: small-molecule microarray, 635 nm fluorescence, higher = more signal.
Neurogenic locus notch homolog protein 3 (Homo sapiens), sequence (Q9UM47 whole entry, looked up): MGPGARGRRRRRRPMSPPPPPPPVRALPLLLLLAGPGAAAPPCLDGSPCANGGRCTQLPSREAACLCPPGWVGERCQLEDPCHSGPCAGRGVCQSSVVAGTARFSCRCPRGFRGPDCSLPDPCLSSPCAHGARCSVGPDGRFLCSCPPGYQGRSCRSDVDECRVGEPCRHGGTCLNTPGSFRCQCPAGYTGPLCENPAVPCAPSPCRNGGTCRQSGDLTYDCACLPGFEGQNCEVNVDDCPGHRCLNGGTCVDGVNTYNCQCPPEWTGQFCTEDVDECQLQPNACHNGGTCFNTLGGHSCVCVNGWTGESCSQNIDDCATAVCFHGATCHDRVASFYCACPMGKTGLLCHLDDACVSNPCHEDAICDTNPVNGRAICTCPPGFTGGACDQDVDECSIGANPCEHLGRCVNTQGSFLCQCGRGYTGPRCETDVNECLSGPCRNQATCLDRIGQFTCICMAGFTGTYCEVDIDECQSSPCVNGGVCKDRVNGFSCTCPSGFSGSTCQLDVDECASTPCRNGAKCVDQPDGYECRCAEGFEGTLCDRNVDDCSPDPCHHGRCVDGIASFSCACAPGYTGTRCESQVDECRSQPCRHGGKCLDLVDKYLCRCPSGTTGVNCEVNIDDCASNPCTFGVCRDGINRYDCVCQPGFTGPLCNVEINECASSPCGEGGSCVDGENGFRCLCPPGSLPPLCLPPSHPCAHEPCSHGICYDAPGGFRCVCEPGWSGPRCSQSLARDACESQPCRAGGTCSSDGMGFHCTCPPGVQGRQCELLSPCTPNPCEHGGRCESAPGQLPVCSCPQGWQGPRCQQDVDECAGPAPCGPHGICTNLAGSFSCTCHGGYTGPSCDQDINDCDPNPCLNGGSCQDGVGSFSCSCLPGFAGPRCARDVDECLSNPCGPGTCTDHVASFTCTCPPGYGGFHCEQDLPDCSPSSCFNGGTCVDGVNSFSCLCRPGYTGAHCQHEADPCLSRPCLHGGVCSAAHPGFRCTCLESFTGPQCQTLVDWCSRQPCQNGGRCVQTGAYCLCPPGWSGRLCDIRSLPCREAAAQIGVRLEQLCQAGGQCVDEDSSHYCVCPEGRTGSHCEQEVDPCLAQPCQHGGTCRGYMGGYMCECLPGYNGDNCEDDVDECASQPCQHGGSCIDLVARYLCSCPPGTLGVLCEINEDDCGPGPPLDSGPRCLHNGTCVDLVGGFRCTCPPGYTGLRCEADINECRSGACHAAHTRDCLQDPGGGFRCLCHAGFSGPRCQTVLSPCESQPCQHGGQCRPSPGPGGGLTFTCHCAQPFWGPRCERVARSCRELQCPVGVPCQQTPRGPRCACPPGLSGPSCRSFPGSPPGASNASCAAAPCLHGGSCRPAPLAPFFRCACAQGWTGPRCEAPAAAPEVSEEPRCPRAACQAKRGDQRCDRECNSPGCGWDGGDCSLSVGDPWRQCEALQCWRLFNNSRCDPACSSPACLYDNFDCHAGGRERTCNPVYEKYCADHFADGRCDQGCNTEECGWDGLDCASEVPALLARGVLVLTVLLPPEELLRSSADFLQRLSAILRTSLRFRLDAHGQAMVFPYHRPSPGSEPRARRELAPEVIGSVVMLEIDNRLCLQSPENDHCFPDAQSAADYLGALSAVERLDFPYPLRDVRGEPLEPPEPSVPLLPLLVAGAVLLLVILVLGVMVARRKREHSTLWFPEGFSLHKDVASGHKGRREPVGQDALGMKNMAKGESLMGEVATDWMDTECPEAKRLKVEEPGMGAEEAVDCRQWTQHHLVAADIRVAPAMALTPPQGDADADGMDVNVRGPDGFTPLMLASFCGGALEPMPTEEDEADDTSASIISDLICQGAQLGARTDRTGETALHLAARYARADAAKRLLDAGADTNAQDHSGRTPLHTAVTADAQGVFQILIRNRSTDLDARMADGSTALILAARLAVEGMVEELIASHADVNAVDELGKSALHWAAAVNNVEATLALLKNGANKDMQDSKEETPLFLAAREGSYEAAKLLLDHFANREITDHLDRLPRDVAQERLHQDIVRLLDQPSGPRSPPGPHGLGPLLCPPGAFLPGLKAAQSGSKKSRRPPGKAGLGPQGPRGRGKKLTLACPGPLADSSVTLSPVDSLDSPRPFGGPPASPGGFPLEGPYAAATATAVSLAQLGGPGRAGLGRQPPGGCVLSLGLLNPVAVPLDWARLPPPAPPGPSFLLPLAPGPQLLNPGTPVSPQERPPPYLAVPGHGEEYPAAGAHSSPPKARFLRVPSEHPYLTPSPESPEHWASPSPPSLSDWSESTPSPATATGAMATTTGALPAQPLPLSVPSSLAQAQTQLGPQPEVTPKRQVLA
Test [20] is described as follows: probe aEGFR binding to arrayed compounds – biochemical, biotinylated probe, 635/667 nm fluorescence, primary screen (AID 1097).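 Further: probe is a biotinylated anti-EGFR antibody binding compounds printed on slides; score combines fluorescence near 667 nm and signal to noise of each spot.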 To be noted: small-molecule microarray, higher = more signal.

Pro-neuregulin-1, membrane-bound isoform (Homo sapiens), sequence (Q02297 whole entry, looked up, the tested form may be a part, canonical isoform): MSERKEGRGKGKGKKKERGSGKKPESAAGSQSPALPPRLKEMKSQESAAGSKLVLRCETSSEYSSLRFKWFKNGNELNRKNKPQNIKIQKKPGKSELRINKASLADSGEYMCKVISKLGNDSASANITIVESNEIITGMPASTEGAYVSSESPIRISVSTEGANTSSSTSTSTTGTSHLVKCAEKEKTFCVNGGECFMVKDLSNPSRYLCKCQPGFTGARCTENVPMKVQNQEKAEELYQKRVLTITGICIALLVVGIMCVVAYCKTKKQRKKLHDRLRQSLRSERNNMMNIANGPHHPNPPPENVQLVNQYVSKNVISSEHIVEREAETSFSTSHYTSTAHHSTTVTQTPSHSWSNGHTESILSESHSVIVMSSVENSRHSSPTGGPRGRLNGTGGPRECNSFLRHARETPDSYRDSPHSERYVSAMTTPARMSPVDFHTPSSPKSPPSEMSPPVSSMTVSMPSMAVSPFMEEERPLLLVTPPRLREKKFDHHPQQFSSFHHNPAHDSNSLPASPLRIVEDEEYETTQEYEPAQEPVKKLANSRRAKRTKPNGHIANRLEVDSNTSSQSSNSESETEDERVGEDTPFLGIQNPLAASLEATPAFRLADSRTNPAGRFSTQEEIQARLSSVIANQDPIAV

Regarding `C=CCC(OC(C)=O)[C@@H]1[C@@H](N(Cc2cc3ccccc3o2)C(=O)Cc2ccc(OC)cc2)c2cc(OCCCO)ccc2N1C(=O)Cc1ccc(OC)cc1` (stereo not given in full), the composite z-score in test [1] is -0.186; in [2] it was 0.0357; in [3], -0.0459; in test [4] it was 0.0855; in test [5], -0.144; in [6], -0.0625. The composite z-score in test [7] was 0.0781; in test [9], -0.0586; in test [10], 0.0623; in [11], 0.0873; in test [15], 0.0103; in test [17], -0.0757. Besides, the composite z-score is 0.312 in test [18], -0.293 in [19] and -0.108 in test [20]. Besides, the z-score in test [8] was -1.19 (inactive); in test [12], -0.484 (inactive); in [13], 0.142 (inactive); in [14], -0.197 (inactive); in test [16], -0.847 (inactive).
Turning to `COCCOC(=O)N1C(=O)[C@@]2(c3cc(C#Cc4ccc(OC)cc4)ccc31)[C@H](C(=O)N1CCCCCCC1)[C@H]1C(=O)O[C@H](c3ccccc3)[C@H](c3ccccc3)N1[C@@H]2c1ccccc1OCCO`, the composite z-score in [1] was found to be 3.15; in test [2], 0.486; in [3], 0.685; in test [4], 0.265; in test [5], 1.13; in test [6] it was 1.29. Further, the composite z-score in test [7] was 1.12; in test [9] it was 3.04; in test [10], 2.21; in test [11], 1.44; in test [15], 3.66; in test [17], 1.63. Further, the composite z-score worked out at 1.91 in [18], 1.12 in test [19] and 1.02 in test [20]. Besides, the z-score in [8] was -0.575 (inactive); in test [12] it was 1.83 (inactive); in test [13] it was 1.44 (inactive); in [14], 3.98 (inactive); in test [16], -0.291 (inactive).
As for `COc1ccc(C#Cc2ccc3c(c2)[C@]2(C(=O)N3)[C@H](c3ccc(OCCO)cc3)N3[C@H](c4ccccc4)[C@H](c4ccccc4)OC(=O)[C@H]3[C@@H]2C(=O)O)cc1`, the composite z-score is -0.302 in test [1]; 0.478 in test [2]; 0.0296 in test [3]; 1.12 in [4]; 1.34 in test [5]; 0.343 in test [6]. The composite z-score in test [7] is 1.25; in [9], 0.29; in test [10], -0.0454; in test [11], 1.54; in test [15], 3.21; in [17], -0.232. For the same compound, the composite z-score came to 1.29 in [18], 1.04 in [19] and 0.0649 in [20]. For the same compound, the z-score in [8] was 0.373 (inactive); in test [12], 2.83 (inactive); in test [13], 0.685 (inactive); in test [14], 1.4 (inactive); in [16], 2.57 (inactive).
Consider `N#Cc1ccc(C(O)C2C=CC3C(=O)N(c4ccccc4)C(=O)C3N2Nc2ccc([N+](=O)[O-])cc2)cc1` (stereo not given), for which the composite z-score in test [1] amounted to 0.561; in [2] it was 0.31; in [3], 0.139; in test [4], 0.863; in [5], 1.58; in test [6], 1.77. Also, the composite z-score is 1.28 in [7]; 1.02 in test [9]; -0.175 in [10]; 1.51 in [11]; 3.13 in [15]; 0.0913 in test [17]. Besides, the composite z-score is -0.463 in test [18], 1.09 in test [19] and 0.0522 in test [20]. Besides, the z-score in test [8] was 0.498 (inactive); in test [12], -0.107 (inactive); in [13], 0.602 (inactive); in [14], 2.45 (inactive); in test [16] it was -0.684 (inactive).
As for `CN(C)CCCC[C@@H]1NC(=O)[C@@H]2C[C@H](C(=O)NCc3ccc(F)cc3)[C@H](c3ccc(O)cc3)N2C1=O`, the composite z-score was 0.274 in test [1]; 0.295 in [2]; -0.103 in [3]; 0.203 in test [4]; -0.446 in [5]; 0.625 in test [6]. Moreover, the composite z-score in test [7] is 1.49; in test [9] it was -0.512; in test [10], -0.191; in [11] it was 1.34; in test [15], 2.72; in test [17], 0.164. The composite z-score came out at 1.9 in test [18], 0.968 in test [19] and 0.364 in test [20]. Also, the z-score in test [8] was 0.254 (inactive); in [12], 0.582 (inactive); in [13] it was -1.4 (inactive); in [14], 0.0709 (inactive); in [16] it was -0.585 (inactive).
`CC(C)C[C@@H]1NC(=O)[C@@]23C(=O)N[C@@H](Cc4ccccc4)C2[C@H](C)[C@@]2(C)O[C@H]2C3/C=C/C/C=C\CNC(=O)[C@@H](CC(C)C)NC1=O` (stereo not given in full): the composite z-score in test [1] was -0.47; in test [2], -0.0387; in test [3] it was -0.0878; in test [4] it was 0.159; in test [5], 0.416; in test [6], 0.345. Moreover, the composite z-score in test [7] is 0.97; in test [9] it was 0.355; in test [10] it was -0.206; in test [11], 1.55; in test [15], 2.16; in test [17], -0.184. For the same compound, the composite z-score in [18] was 0.914; in test [19] it was 0.895; in [20], -0.0814. Besides, the z-score in [8] was 2.49 (inactive); in test [12] it was -0.652 (inactive); in test [13], -17.9 (active); in [14], 0.241 (inactive); in test [16], -0.313 (inactive).
Consider `CC#CCO[Si](C#CCCCCCC)(C(C)C)C(C)C`, for which the composite z-score in test [1] is 1.3; in [2], -0.134; in [3], -0.24; in test [4], -1.16; in test [5], -1.9; in test [6], -0.353. For the same compound, the composite z-score is 0.439 in [7]; -1.3 in test [9]; -0.341 in [10]; 0.276 in [11]; 0.373 in [15]; 0.137 in test [17]. The composite z-score in [18] was -2.8; in test [19], -1.16; in test [20] it was -0.466. Moreover, the z-score is -0.524 (inactive) in test [8]; 0.176 (inactive) in test [12]; -19.1 (active) in [13]; -1.61 (inactive) in test [14]; -0.0013 (inactive) in test [16].
In the case of `COc1ccc(CCNC(=O)[C@@]2(Sc3ccc(C)cc3)CC(=O)N(C(C)C)[C@@H]2c2ccc(CO)cc2)cc1`, the composite z-score in [1] was 1.09; in [2], 0.53; in test [3], -0.129; in test [4], -0.0606; in test [5], -1.35; in [6] it was 0.871. Further, the composite z-score was 0.401 in test [7]; -0.686 in [9]; 0.021 in test [10]; 0.633 in test [11]; 2.09 in [15]; 0.0507 in [17]. The composite z-score in test [18] is -1.4; in test [19], -1.15; in test [20] it was -0.249. In addition, the z-score in test [8] is -0.921 (inactive); in [12], 0.956 (inactive); in [13], 0.0503 (inactive); in test [14], 0.088 (inactive); in test [16] it was -0.015 (inactive).
As to `O=c1cccc(-c2ccccc2C(F)(F)F)o1`, the composite z-score was 0.912 in test [1]; -0.0924 in test [2]; 0.409 in test [3]; -0.331 in [4]; -0.489 in test [5]; -0.168 in [6]. In addition, the composite z-score in [7] was 0.381; in test [9], 0.862; in test [10] it was 0.173; in [11], -0.205; in [15] it was 1.08; in [17], 0.659. In addition, the composite z-score in test [18] was -0.798; in test [19] it was -0.85; in test [20], 0.323. The z-score was 0.364 (inactive) in [8]; -0.35 (inactive) in test [12]; -0.392 (inactive) in [13]; 0.591 (inactive) in test [14]; -0.582 (inactive) in [16].
